# The campaign covered roughly 39,000 compounds. About 1,500 (3.8%) were called active. Shown is part of a subset that was picked to be rich in actives.
# Tested on: HSkMC (human skeletal muscle cells)
# Assay: cytotoxicity call (relative viability < 0.9)
# Settings: 10 µM
row,SMILES,cytotoxicity call
1,COc1ccc(S(=O)(=O)Nc2ccc3c(c2)CC(=O)N([C@H](C)CO)C[C@H](C)[C@H](CN(C)Cc2ccc(-c4ccccc4)cc2)O3)cc1,inactive
2,C[C@H]1CN([C@@H](C)CO)C(=O)Cc2cc(NC(=O)Nc3cccc4c3CCCC4)ccc2O[C@H]1CN(C)S(=O)(=O)c1ccc(Oc2ccccc2)cc1,inactive
3,Cc1ccc(S(=O)(=O)Nc2ccc3c(c2)C(=O)N([C@@H](C)CO)C[C@H](C)[C@H](CN(C)C(=O)Nc2ccc(C(F)(F)F)cc2)OCCCC[C@H](C)O3)cc1,inactive
4,C/C=C/[C@@H](CCn1cc(CCO[Si](C(C)C)(C(C)C)C(C)C)nn1)[Si](C)(C)c1ccc(OC)cc1,inactive
5,C[C@@H]1CN([C@H](C)CO)C(=O)c2cc(NS(C)(=O)=O)ccc2O[C@@H](C)CCCCO[C@@H]1CN(C)C(=O)CCCN(C)C,inactive
6,COc1ccc(NC(=O)N(C)C[C@@H]2Oc3c(NC(=O)Nc4cccc5ccccc45)cccc3C(=O)N([C@H](C)CO)C[C@H]2C)cc1,inactive
7,CC(C)c1c(O)ccc2c1CC[C@H]1C(C)(C)CCC[C@]21C,active
8,C[C@@H]1CN([C@@H](C)CO)C(=O)c2cc(NC(=O)Nc3ccc(C(F)(F)F)cc3)ccc2O[C@H]1CN(C)Cc1ccc(Cl)c(Cl)c1,inactive
9,COc1ccc(S(=O)(=O)Nc2ccc3c(c2)CC(=O)N([C@H](C)CO)C[C@@H](C)[C@H](CN(C)C(=O)Nc2c(C)noc2C)O3)cc1,inactive
10,CN(C)C(=O)c1cccc(-c2cccc(-c3nc(C(=O)NC4CCCCC4)cc4c3[C@@H](CCO)N([S@](=O)C(C)(C)C)C4)c2)c1,inactive
11,O=C(Nc1cc(Cl)cc(Cl)c1O)c1c(O)c(Cl)cc(Cl)c1Cl,inactive
12,O=C(C[C@H]1CC[C@H](NS(=O)(=O)c2ccccc2)[C@H](CO)O1)NCc1ccncn1,inactive
13,C[C@H](CO)N1C[C@H](C)[C@H](CN(C)C(=O)C2CCCCC2)Oc2cc(C#Cc3ccncc3)ccc2S1(=O)=O,inactive
14,C[C@H]1CCCCO[C@H](CN(C)C(=O)Nc2ccc(C(F)(F)F)cc2)[C@@H](C)CN([C@@H](C)CO)C(=O)c2cc(NS(=O)(=O)c3ccccc3)ccc2O1,active
15,COC1C=COC2(C)Oc3c(C)c(O)c4c(O)c(c5c(nc6cc(C)ccn65)c4c3C2=O)NC(=O)C(C)=CC=CC(C)C(O)C(C)C(O)C(C)C(OC(C)=O)C1C (stereo not drawn),inactive
16,Cc1ccc(S(=O)(=O)N(C)C[C@@H]2Oc3ccc(NC(=O)Nc4ccc(C(F)(F)F)cc4)cc3C(=O)N([C@H](C)CO)C[C@@H]2C)cc1,inactive
17,C[C@H](CO)N1C[C@H](C)[C@H](CN(C)S(=O)(=O)c2cn(C)cn2)Oc2ncc(C3=CCCC3)cc2C1=O,inactive
18,CS(=O)(=O)N1CC[C@]2(COCc3cnc(N4CCOCC4)nc32)C1,inactive
19,Cc1cn(-c2cc(NC(=O)c3ccc(C)c(Nc4nccc(-c5cccnc5)n4)c3)cc(C(F)(F)F)c2)cn1,active

row,SMILES,cytotoxicity call
1,C[N+](C)(C)CCCCNC(=O)[C@H]1C[C@H]2C(=O)N3CCC[C@H]3C(=O)N2[C@H]1c1cccc(OCCO)c1,inactive
2,COc1ccc(S(=O)(=O)Nc2ccc3c(c2)CC(=O)N([C@@H](C)CO)C[C@@H](C)[C@H](CN(C)Cc2ccc(-c4ccccc4)cc2)O3)cc1,inactive
3,Cc1noc(C)c1S(=O)(=O)Nc1ccc2c(c1)C(=O)N([C@H](C)CO)C[C@H](C)[C@H](CN(C)C(=O)Nc1ccc3c(c1)OCO3)O2,inactive
4,C[C@@H]1CCCCO[C@@H](CN(C)Cc2ccc(Cl)c(Cl)c2)[C@H](C)CN([C@H](C)CO)C(=O)c2cc(NC(=O)NC3CCCCC3)ccc2O1,inactive
5,CS(=O)(=O)N1CCc2c(-c3cnc(N)nc3)nc(N3CCOCC3)nc21,active
6,Cc1noc(C)c1NC(=O)Nc1ccc2c(c1)C(=O)N([C@@H](C)CO)C[C@@H](C)[C@H](CN(C)C(=O)Nc1cccc3ccccc13)OCCCC[C@H](C)O2,inactive
7,Cl.N=C(N)NC(=N)N1CCOCC1,inactive
8,Cc1noc(C)c1S(=O)(=O)Nc1ccc2c(c1)CC(=O)N([C@H](C)CO)C[C@H](C)[C@@H](CN(C)S(=O)(=O)c1cn(C)cn1)O2,inactive
9,C[C@H](CO)N1C[C@H](C)[C@H](CN(C)C(=O)Nc2ccccc2)OCc2ccccc2-c2c(n(C)c3ccccc23)C1=O,inactive
10,CN1C2=CC(=O)/C(=N\NC(N)=O)C=C2C[C@H]1S(=O)(=O)O,inactive
11,COc1ccc(CN(C)C[C@H]2OCCCC[C@H](C)Oc3ccc(NC(=O)Nc4cccc5ccccc45)cc3C(=O)N([C@H](C)CO)C[C@@H]2C)cc1,inactive
12,CCCCCCO[C@H](C)c1c(c/2[nH]c1/C=C/1\N=C(/C=C/3\NC4=C(CC(=O)C4=C3C)C3=N/C(=C2)[C@@H](C)[C@@H]3CCC(=O)O)C(=C1C)CC)C,active
13,COc1c(-c2coc3cc4c(cc3c2=O)CC(O)C(C)(C)O4)ccc2c1C=CC(C)(C)O2 (stereo not drawn),active
14,Cc1ccc(S(=O)(=O)Nc2ccc3c(c2)CC(=O)N([C@H](C)CO)C[C@@H](C)[C@@H](CN(C)S(=O)(=O)c2ccc(F)cc2)O3)cc1,inactive
15,COc1ccc(-c2ccccn2)cc1,inactive
16,C[C@H]1CN([C@@H](C)CO)C(=O)Cc2cc(NC(=O)Nc3ccc(F)cc3)ccc2O[C@@H]1CN(C)Cc1ccc(-c2ccccc2)cc1,inactive
17,Cc1c(CN2CCN(C(=O)[C@H](C)O)CC2)sc2c(N3CCOCC3)nc(-c3cnc(N)nc3)nc12,active
18,C[C@@H]1CN([C@H](C)CO)C(=O)c2cc(NC(=O)Nc3ccc(F)cc3)ccc2O[C@@H](C)CCCCO[C@H]1CN(C)Cc1ccc(Cl)c(Cl)c1,active
19,COc1cccc(S(=O)(=O)N(C)C[C@@H]2Oc3ncc(-c4cccc(F)c4)cc3C(=O)N([C@H](C)CO)C[C@@H]2C)c1,inactive

row,SMILES,cytotoxicity call
1,CC(C)Oc1cccc(-n2c(CCc3c[nH]c4ccc(Br)cc34)nc3ccccc3c2=O)c1,active
2,C[C@H](CO)N1C[C@H](C)[C@H](CN(C)Cc2ccccc2)Oc2c(NC(=O)Nc3ccc(C(F)(F)F)cc3)cccc2C1=O,inactive
3,C[C@H]1CN([C@@H](C)CO)C(=O)Cc2cc(NS(C)(=O)=O)ccc2O[C@H]1CN(C)Cc1ccc(C(F)(F)F)cc1,inactive
4,Cc1noc(C)c1S(=O)(=O)Nc1ccc2c(c1)C(=O)N([C@H](C)CO)C[C@H](C)[C@@H](CN(C)Cc1ccc(Cl)c(Cl)c1)OCCCC[C@H](C)O2,inactive
5,CCNc1cc(=N)n(CC)c2n[nH]c(N)c12,inactive
6,CS(=O)(=O)Cc1nc2ccccc2oc1=O,inactive
7,C[C@@H]1CN([C@H](C)CO)S(=O)(=O)c2ccc(-c3ccccc3F)cc2O[C@H]1CN(C)Cc1cncnc1,inactive
8,Cc1noc(C)c1NC(=O)Nc1cccc2c1O[C@@H](CN(C)Cc1ccc(Oc3ccccc3)cc1)[C@@H](C)CN([C@@H](C)CO)C2=O,inactive
9,C[C@H](CO)N1C[C@H](C)[C@H](CN(C)C(=O)Nc2ccc(F)cc2)OCCCC[C@H](C)Oc2ccc(NS(=O)(=O)c3ccc(Cl)cc3)cc2C1=O,inactive
10,Cc1noc(C)c1S(=O)(=O)Nc1ccc2c(c1)C(=O)N([C@@H](C)CO)C[C@H](C)[C@H](CN(C)C(=O)Nc1ccccc1)O2,inactive
11,C[C@@H]1CN([C@@H](C)CO)C(=O)c2cc(NC(=O)Nc3cccc4ccccc34)ccc2O[C@@H]1CN(C)C(=O)Nc1cccc2ccccc12,active
12,C[C@@H]1CN([C@@H](C)CO)C(=O)c2cc(NS(=O)(=O)c3cccs3)ccc2O[C@@H](C)CCCCO[C@@H]1CN(C)Cc1ccc2c(c1)OCO2,inactive
13,C[C@H]1CCCCO[C@H](CN(C)C(=O)c2ccccc2)[C@@H](C)CN([C@@H](C)CO)C(=O)c2cc(NC(=O)c3ccccc3)ccc2O1,inactive
14,C[C@H](CO)N1C[C@H](C)[C@H](CN(C)Cc2ccc(Oc3ccccc3)cc2)Oc2ccc(NC(=O)C3CCCCC3)cc2C1=O,inactive
15,CC(C)CC#Cc1cnc2c(c1)C(=O)N([C@H](C)CO)C[C@H](C)[C@@H](CN(C)C(=O)CN1CCOCC1)O2,inactive
16,COc1cccc(S(=O)(=O)N(C)C[C@@H]2OCc3cn(nn3)CCCC(=O)N([C@H](C)CO)C[C@@H]2C)c1,inactive
17,C[C@H]1CCCCO[C@H](CN(C)Cc2ccccc2)[C@@H](C)CN([C@@H](C)CO)C(=O)c2cc(NC(=O)Nc3cccc4ccccc34)ccc2O1,active
18,C[C@H]1CN([C@@H](C)CO)C(=O)c2cccc(NC(=O)Nc3ccc4c(c3)OCO4)c2O[C@@H]1CN(C)C(=O)Nc1cccc2ccccc12,inactive

# Source: the antibiotic and cytotoxicity screens of Wong et al. (2023)
